The nature of experiment [1]: Nuclear factor erythroid 2-related factor 2/antioxidant responsive element (Nrf2/ARE) small molecule agonists: luciferase reporter gene qHTS assay in human keratinocytes (AID 1919969). Note: nearly all actives have a fitted effect of over 35% in size. Note: potency is the fitted concentration of half-maximal effect. On the technique in general: Reporter assays use an easily measured gene product as a stand-in for the process of interest.
Experiment [2] concerns the target Gonadotropin-releasing hormone receptor (Homo sapiens) (UniProt P30968). Kind of experiment: Human gonadotropin-releasing hormone receptor (GnRHR) small molecule agonists, calcium flux assay in GnRHR-HEK293 cells (AID 1920063). Note: nearly all actives have a fitted effect of over 35% in size. In short, it runs like this: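 Compounds dissolved in DMSO are pin-transferred onto dye-loaded GnRHR-HEK293 cells, which were seeded 18 h before at 37 C/5% CO2. Calcium signal is read as fluorescence intensity at 1 s intervals for 3 min.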
In general terms: A change in cytosolic calcium serves as a functional read-out for many receptors and channels.

For experiment [3], the target named is KiSS-1 receptor (Homo sapiens) (UniProt Q969F8). Kind of experiment: Human kisspeptin (KISS1R) small molecule agonists, calcium flux assay in KISS1R-HEK293 cells (AID 1920064; active = well fitted activation curve with a large enough effect in the repeat runs). In short, it runs like this:
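Cell line: HEK293, stable human KISS1R. Dye loading 1 h at 37 C after 18 h culture. Read: kinetic fluorescence, 480/540 nm, 3 min at 1 s intervals.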

The nature of experiment [4]: G protein-coupled receptor (GPCR) small molecule agonists, calcium flux assay: HEK293 wild type cell line counter screen (AID 1920065). In short, it runs like this: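 Tox21 10K compounds, 15 concentrations each in triplicate, pin-transferred in DMSO onto dye-loaded cells; kinetic read at 480/540 nm for 3 min, 1 s intervals.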
The nature of experiment [5]: p53 small molecule agonists, cell-based qHTS assay with human liver microsomes (AID 1963577).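 Note: p53 response element beta-lactamase reporter cells with liver microsomes plus NADPH.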 In short, it runs like this:
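16 h, 37 C exposure of p53RE-bla cells to compounds with human liver microsomes and NADPH (0.5 mg/mL final each); detection via LiveBLAzer mixture, 2 h dark at room temperature.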

Experiment [6] in a line: p53 small molecule agonists, cell-based qHTS assay with rat liver microsomes (AID 1963578). In short, it runs like this:
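With rat liver microsomes and NADPH present (0.5 mg/mL final each), p53RE-bla cells are treated with compound for 16 h at 37 C. LiveBLAzer detection mixture is then applied for 2 h at room temperature in the dark.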
For orientation: In qHTS, concentration-response curves come from the screen itself.

Experiment [7] is described as follows: p53 small molecule agonists, cell-based qHTS assay with human liver microsomes: qHTS cell viability counter screen (AID 1963579). Note: nearly all actives have a fitted effect of over 45% in size. In short, it runs like this: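 In this multiplexed counter screen, the reporter plates were subsequently treated with CellTiter-Glo so that cell viability, reflected by luminescence, could be recorded for p53RE-bla cells dosed 16 h with compounds under microsomal activation (HLM and NADPH).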

Experiment [8] in a line: p53 small molecule agonists, cell-based qHTS assay with rat liver microsomes: qHTS cell viability counter screen (AID 1963580). Note: nearly all actives have a fitted effect of over 45% in size. In short, it runs like this: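 After the beta-lactamase ratio was read, CellTiter-Glo was added to the same wells and luminescence measured at 30 min; cells had been treated 16 h at 37 C with compounds, rat liver microsomes and NADPH (0.5 mg/mL final each).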

Experiment [9] can be described thus: p53 small molecule agonists, cell-based qHTS assay: qHTS cell viability counter screen (AID 1963581). Note: nearly all actives have a fitted effect of over 45% in size. In short, it runs like this: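 ATP content measured by luminescence in HCT-116 p53RE-bla cells treated 16 h at 37 C, same wells as the reporter screen.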
Experiment [10] is described as follows: p53 small molecule agonists, cell-based qHTS assay (AID 1963582; active = well fitted activation curve with a large enough effect in the signal ratio in the repeat runs, not every such curve was filed as active; the % refers to the signal ratio). In short, it runs like this:
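16 h compound exposure (37 C) of p53 response element–bla cells, preceded by 5 h recovery at 37 C/5% CO2; read-out via LiveBLAzer B/G FRET substrate, 2 h RT, fluorescence intensity.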

The target of experiment [11] is 5-hydroxytryptamine receptor 2A (Homo sapiens) (UniProt P28223). In words: 5-hydroxytryptamine receptor 2A (HTR2A) small molecule antagonists, cell-based qHTS assay (AID 1963586). Note: nearly all actives have a fitted effect of over 45% in size. In short, it runs like this:
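CHO cells stably expressing human HTR2A were plated for 18 h at 37 C, then loaded with calcium dye for 1 h. Compounds were preincubated 5 min at room temperature before DOI (4 nM solution) was added. Kinetic fluorescence was read for 3 min.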

Experiment [12] shares this target. Kind of experiment: 5-hydroxytryptamine receptor 2A (HTR2A) small molecule agonists, cell-based qHTS assay (AID 1963587). Note: nearly all actives have a fitted effect of over 30% in size. In short, it runs like this:
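CHO cells stably expressing human HTR2A, plated 18 h, loaded with calcium dye 1 h at 37 C. Agonist mode: compounds added and intracellular calcium fluorescence recorded kinetically for 2 min at 1 sec intervals.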

Experiment [13] concerns the target Muscarinic acetylcholine receptor M1 (Homo sapiens) (UniProt P11229). Kind of experiment: Cholinergic receptor muscarinic 1 (CHRM1) small molecule antagonists, cell-based qHTS assay (AID 1963588). Note: nearly all actives have a fitted effect of over 40% in size. In short, it runs like this: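 Compounds were tested at 15 concentrations in three independent runs. Dye-loaded CHRM1-CHO cells were exposed 5 min at room temperature before stimulation by acetylcholine added at 50nM. Intracellular calcium was read kinetically on FDSS for 3 min.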

For experiment [14] the target is unchanged. In words: Cholinergic receptor muscarinic 1 (CHRM1) small molecule agonists, cell-based qHTS assay (AID 1963589). Note: nearly all actives have a fitted effect of over 35% in size. In short, it runs like this:
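Homogeneous fluorescence calcium flux, agonist mode. Human M1-expressing CHO cells; compound dosed at 15 concentrations, three independent runs; signal sampled every 1 sec.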

Experiment [15] in a line: cAMP Responsive Elements (CRE) small molecule agonists, cell-based qHTS assay (AID 1963590). In short, it runs like this: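 HEK 293T cells stably bearing CRE-bla were plated at 2,000 cells per well and rested 18 h. Compounds, positive controls or DMSO were added for 3 h at 37 C. LiveBLAzer B/G substrate was then loaded for 2 h at room temperature.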
A short description of experiment [16]: cAMP Responsive Elements (CRE) small molecule antagonists, cell-based qHTS assay (AID 1963591; active = well fitted inhibition curve with a large enough effect in the signal ratio in the repeat runs, not every such curve was filed as active; the % refers to the signal ratio). In short, it runs like this:
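First, CRE-bla HEK293T cells settled 18 h at 37 C. Next, compound and 0.25 uM final NKH477 were applied for 3 h. Last, LiveBLAzer B/G substrate was loaded for 2 h at room temperature.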

The target in experiment [17] is Beta-2 adrenergic receptor (Homo sapiens) (UniProt P07550). In words: Adrenergic beta2 receptor (ADRB2) small molecule antagonists, cell-based qHTS assay (AID 1963592). Note: series mostly up to about 92 µM; nearly all actives have a fitted effect of over 50% in size. In short, it runs like this:
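Assay format: CHO-ADRB2 cells, 18-20hr seeding at 37C/5% CO2, then compound plus 1nM isoproterenol agonist mix for 0.5hr RT. Homogeneous time-resolved fluorescence cAMP detection after 1hr, expressed as 665/615 nm ratio.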

Experiment [18] shares this target. In words: Adrenergic beta2 receptor (ADRB2) small molecule agonists, cell-based qHTS assay (AID 1963593).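 Note: CHO cells stably overexpressing human ADRB2.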 In short, it runs like this:
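CHO cells stably over-expressing ADRB2 were plated overnight at 37C, then dosed with compounds plus a stimulation mix containing 100uM IBMX and 25uM Ro-20-1724 for 0.5hr at room temperature. cAMP was measured by HTRF competition, 1hr.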

In experiment [19] the target is D(2) dopamine receptor (Homo sapiens) (UniProt P14416). Kind of experiment: Dopamine D2 receptor (DRD2) small molecule agonists, cell-based qHTS assay (AID 1963594). Note: nearly all actives have a fitted effect of over 35% in size. In short, it runs like this:
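HEK293 cells stably expressing human DRD2, pre-treated with PDE inhibitor Ro20-1724 (0.1 mM final) and compound 10 min at room temperature, then stimulated with NKH477 (200nM […]) for 30 min. cAMP read by HTRF (665/620 nm).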

For experiment [20] the target is unchanged. In words: Dopamine D2 receptor (DRD2) small molecule antagonists, cell-based qHTS assay (AID 1963595; active = well fitted inhibition curve with a large enough effect in the signal ratio in the repeat runs, with a control signal flat; the % refers to the signal ratio). In short, it runs like this: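 HEK293 cells stably expressing DRD2, preincubated with 0.1 mM Ro20-1724 and compounds 10 min, were stimulated with 200 nM NKH477 plus 12 nM quinpirole for 30 min at room temperature; cAMP measured by HTRF (665/620 nm).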

Drawing on PubChem BioAssay (Tox21), this text covers Potency for 6 molecules.

Values joined by “and” are separate entries in the source; they are usually repeats but may differ in a detail not shown here. Identical values can stand only once. Results filed as inconclusive are left out. A structure can be active in one record and inactive in another. Active and inactive are the calls of the source. Unless noted, calls come from the whole dose curve.

5-hydroxytryptamine receptor 2A (Homo sapiens), sequence (P28223 whole entry, looked up): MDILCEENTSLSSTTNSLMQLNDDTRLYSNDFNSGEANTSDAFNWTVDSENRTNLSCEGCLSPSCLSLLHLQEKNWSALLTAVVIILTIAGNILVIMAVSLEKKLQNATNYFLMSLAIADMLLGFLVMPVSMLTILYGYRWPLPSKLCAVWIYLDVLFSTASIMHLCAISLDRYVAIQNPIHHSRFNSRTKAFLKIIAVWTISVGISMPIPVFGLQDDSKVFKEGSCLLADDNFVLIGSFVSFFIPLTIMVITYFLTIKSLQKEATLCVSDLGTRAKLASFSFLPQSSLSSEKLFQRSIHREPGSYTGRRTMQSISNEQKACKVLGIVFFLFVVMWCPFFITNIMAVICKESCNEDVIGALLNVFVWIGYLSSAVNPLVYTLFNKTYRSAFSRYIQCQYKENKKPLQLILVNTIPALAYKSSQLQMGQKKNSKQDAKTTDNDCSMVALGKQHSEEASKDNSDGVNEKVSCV
Gonadotropin-releasing hormone receptor (Homo sapiens), sequence (P30968 whole entry, looked up): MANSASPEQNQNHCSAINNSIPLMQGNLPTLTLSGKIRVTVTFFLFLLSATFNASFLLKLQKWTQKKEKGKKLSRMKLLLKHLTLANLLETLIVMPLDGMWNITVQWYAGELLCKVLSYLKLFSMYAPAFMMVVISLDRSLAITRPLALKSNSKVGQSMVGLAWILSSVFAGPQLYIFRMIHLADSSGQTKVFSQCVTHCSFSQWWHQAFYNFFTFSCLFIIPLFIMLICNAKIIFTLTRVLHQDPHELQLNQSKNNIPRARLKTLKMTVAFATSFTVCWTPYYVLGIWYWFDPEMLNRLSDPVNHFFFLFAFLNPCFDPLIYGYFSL
KiSS-1 receptor (Homo sapiens), sequence (Q969F8 whole entry, looked up): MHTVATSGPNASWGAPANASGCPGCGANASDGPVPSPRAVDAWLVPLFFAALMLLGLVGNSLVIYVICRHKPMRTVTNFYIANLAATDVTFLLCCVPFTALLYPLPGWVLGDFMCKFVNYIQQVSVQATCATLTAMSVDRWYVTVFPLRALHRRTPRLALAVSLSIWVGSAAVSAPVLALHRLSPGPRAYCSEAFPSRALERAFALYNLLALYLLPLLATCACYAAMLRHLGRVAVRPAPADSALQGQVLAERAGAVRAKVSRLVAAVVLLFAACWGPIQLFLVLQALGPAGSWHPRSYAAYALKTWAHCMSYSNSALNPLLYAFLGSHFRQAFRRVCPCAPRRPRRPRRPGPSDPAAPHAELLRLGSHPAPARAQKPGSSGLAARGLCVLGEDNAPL
D(2) dopamine receptor (Homo sapiens), sequence (P14416 whole entry, looked up): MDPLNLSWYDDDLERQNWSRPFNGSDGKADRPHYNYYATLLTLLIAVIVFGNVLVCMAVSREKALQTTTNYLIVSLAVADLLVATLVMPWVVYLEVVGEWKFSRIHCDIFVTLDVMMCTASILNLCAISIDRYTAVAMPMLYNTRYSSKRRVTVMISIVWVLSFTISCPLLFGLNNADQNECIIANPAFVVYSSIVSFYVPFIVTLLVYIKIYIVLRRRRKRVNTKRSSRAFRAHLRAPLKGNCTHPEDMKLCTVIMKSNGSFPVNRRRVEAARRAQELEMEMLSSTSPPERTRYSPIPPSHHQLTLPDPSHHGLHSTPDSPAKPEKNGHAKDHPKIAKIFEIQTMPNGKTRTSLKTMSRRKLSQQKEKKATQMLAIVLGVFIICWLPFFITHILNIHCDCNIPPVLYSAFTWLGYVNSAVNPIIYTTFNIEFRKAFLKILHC
Beta-2 adrenergic receptor (Homo sapiens), sequence (P07550 whole entry, looked up): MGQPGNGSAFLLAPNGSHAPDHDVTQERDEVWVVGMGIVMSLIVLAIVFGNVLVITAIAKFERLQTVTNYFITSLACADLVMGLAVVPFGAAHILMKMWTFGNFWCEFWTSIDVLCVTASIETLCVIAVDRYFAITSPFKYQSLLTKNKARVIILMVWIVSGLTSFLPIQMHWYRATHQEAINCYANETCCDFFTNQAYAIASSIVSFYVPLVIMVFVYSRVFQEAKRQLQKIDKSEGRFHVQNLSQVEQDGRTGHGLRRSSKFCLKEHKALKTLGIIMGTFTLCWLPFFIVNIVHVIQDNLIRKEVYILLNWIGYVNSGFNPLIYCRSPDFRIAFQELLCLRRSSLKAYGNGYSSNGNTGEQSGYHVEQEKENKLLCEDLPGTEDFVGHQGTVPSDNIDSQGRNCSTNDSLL
Muscarinic acetylcholine receptor M1 (Homo sapiens), sequence (P11229 whole entry, looked up): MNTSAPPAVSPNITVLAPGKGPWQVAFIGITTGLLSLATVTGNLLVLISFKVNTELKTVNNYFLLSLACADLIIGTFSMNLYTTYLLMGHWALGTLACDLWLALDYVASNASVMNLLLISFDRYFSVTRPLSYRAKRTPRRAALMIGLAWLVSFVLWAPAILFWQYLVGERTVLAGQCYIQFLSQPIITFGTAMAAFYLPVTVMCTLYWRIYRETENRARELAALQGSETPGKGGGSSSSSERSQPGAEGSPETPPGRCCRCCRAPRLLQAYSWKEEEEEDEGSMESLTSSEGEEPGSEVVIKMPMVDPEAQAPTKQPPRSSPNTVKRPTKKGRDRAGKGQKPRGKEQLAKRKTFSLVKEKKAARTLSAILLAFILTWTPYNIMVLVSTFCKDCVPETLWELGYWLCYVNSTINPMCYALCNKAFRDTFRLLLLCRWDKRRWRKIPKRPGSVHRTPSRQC

Take `CCCCCCCCCCCCO`: in experiment [1], the Potency entry is “inactive and 67.8 µM (active)”. The Potency result in [2], in experiment [3], in [4], in experiment [5], in [6] and in experiment [7] was “inactive” in each case. Besides, the Potency result in experiment [8], in experiment [9], in experiment [10], in experiment [11], in [12] and in experiment [13] was “inactive” each time. The Potency result in experiment [14], in experiment [15], in experiment [16], in experiment [17], in experiment [18] and in experiment [19] was “inactive” throughout. Besides, the Potency result in [20] is “inactive”.

For `CC(=O)OC[C@H]1O[C@@](COC(C)=O)(O[C@H]2O[C@H](COC(C)=O)[C@@H](OC(C)=O)[C@H](OC(C)=O)[C@H]2OC(C)=O)[C@@H](OC(C)=O)[C@@H]1OC(C)=O`, the Potency entry in experiment [1], in experiment [2], in [3], in experiment [4], in [5] and in experiment [6] was “inactive” each time. The Potency result in [7], in [9], in experiment [10], in experiment [11], in experiment [12] and in [13] was “inactive” throughout. For the same molecule, the Potency result in experiment [14], in experiment [15], in experiment [17], in [19] and in experiment [20] was “inactive” each time.

On to `CCCC(O)C(CC)CO` (stereo unspecified), for which the Potency result in experiment [1], in experiment [2], in experiment [3], in experiment [4], in experiment [5] and in experiment [6] was “inactive” in each case. For the same molecule, the Potency result in experiment [7], in experiment [8], in [9], in [10], in experiment [11] and in [12] was “inactive” each time. Further, the Potency entry in [13], in experiment [14], in [15], in experiment [16], in experiment [17] and in experiment [18] was “inactive” throughout. Moreover, the Potency entry in experiment [19] and in experiment [20] was “inactive” throughout.

As to `Nc1nc2ncc(CNc3ccc(C(=O)N[C@@H](CCC(=O)O)C(=O)O)cc3)nc2c(=O)[nH]1`, the Potency result in experiment [1], in [2], in experiment [3], in [4], in experiment [5] and in experiment [6] was “inactive” in each case. Further, the Potency entry in experiment [8], in experiment [9], in [10], in experiment [11], in [13] and in [14] was “inactive” in each case. Also, the Potency result in [15], in [16], in [17], in [18], in [19] and in experiment [20] was “inactive” in each case.

Turning to `OCCOCCOCCO`, the Potency entry in [1], in [2], in experiment [3], in experiment [4], in experiment [5] and in experiment [6] was “inactive” each time. Also, the Potency entry in [8], in [9], in [10], in experiment [11], in experiment [12] and in experiment [13] was “inactive” each time. Moreover, the Potency entry in experiment [14], in experiment [15], in experiment [16], in experiment [17], in [18] and in [20] was “inactive” each time.

In the case of `Oc1ccc(O)cc1`, the Potency in experiment [1] is 60.8 µM (active) and 61.1 µM (active) and 21.1 µM (active). The Potency result in experiment [2], in experiment [3], in experiment [4], in experiment [5], in experiment [6] and in [7] was “inactive” throughout. In addition, the Potency entry in [8], in [9], in experiment [10], in experiment [11], in [12] and in experiment [13] was “inactive” in each case. The Potency result in [14], in experiment [16], in [18], in experiment [19] and in [20] was “inactive” throughout.
